Data as given in PMC6792352, “Limited Chemical Structural Diversity Found to Modulate Thyroid Hormone Receptor in the Tox21 Chemical Library” (Environmental Health Perspectives, 2019).
Structures can show the parent of a compound that is named as a salt.

Tested on: thyroid hormone receptor (endogenous TRα and TRβ)
Set-up: species or system GH3-TRE-Luc (rat pituitary); GH3-TRE-Luc luciferase reporter, antagonist mode against 1 nM T3, loss of signal, qHTS
Settings: antagonist mode, 1 nM T3, no GH3 cytotoxicity hit, read-out: Average AC50 (uM) GH3-TRE-Antag

Structure (SMILES) | AC50
CCN(CC)C(=O)[C@@H]1C=C2c3cccc4[nH]cc(c34)C[C@H]2N(C)C1 [Lysergide] | > 50 µM
C[C@]12CC[C@H]3[C@@H](CCC4=CC(=O)CC[C@@]43C)[C@@H]1CC[C@@H]2OC(=O)CCc1ccccc1 [Testosterone 17-phenylpropionate] | 30 µM
CCOP(=S)(OCC)Oc1cnc2ccccc2n1 [Quinalphos] | 55.1 µM
O=c1c2ccccc2c(=O)c2c1cc(Cl)c1[nH]c3c([nH]c12)c(Cl)cc1c(=O)c2ccccc2c(=O)c13 [D&C Blue No. 9] | 57.8 µM
CNC(=O)Oc1ccccc1C(=O)Nc1ccccc1 [Anilamate] | > 50 µM
CC[C@@H](O)C(C[C@@H](C)N(C)C)(c1ccccc1)c1ccccc1 [(+)-alpha-Methadol hydrochloride] | 55.7 µM
C[C@]12CCC(=O)C=C1CC[C@@H]1[C@@H]2CC[C@]2(C)C(=O)CC[C@@H]12 [4-Androstene-3,17-dione] | > 50 µM
COC1=CC=C2[C@H]3Cc4ccc(OC)c5c4[C@@]2(CCN3C)[C@H]1O5 [Thebaine] | > 20 µM
COP(=O)(OC)O/C(=C\Cl)c1cc(Cl)c(Cl)cc1Cl [Z-Tetrachlorvinphos] | 37.7 µM
CCOP(=S)(OCC)Oc1cc(C)nc(C(C)C)n1 [Diazinon] | 46.4 µM
CCOP(=S)(OCC)SC(CCl)N1C(=O)c2ccccc2C1=O (stereo not shown) [Dialifor] | > 90 µM
OCC(c1ccc(Cl)cc1)c1ccc(Cl)cc1 [2,2-Bis(4-chlorophenyl)ethanol] | 46.2 µM
Cc1ccc2c(c1)[C@]13CCCC[C@@H]1[C@H](C2)N(C)CC3 [Dimemorfan phosphate] | 42.3 µM
CC(C)=CCN1CC[C@]2(C)c3cc(O)ccc3C[C@H]1[C@H]2C [(+)-Pentazocine succinate] | 37.2 µM
CC(=O)[C@H]1CC[C@H]2[C@@H]3CC[C@@H]4C[C@H](O)CC[C@]4(C)[C@H]3CC[C@]12C [Eltanolone] | 13.6 µM
C[C@]12CC[C@H](O)C[C@H]1CC[C@@H]1[C@@H]2CC[C@]2(C)[C@@H](c3ccc(=O)oc3)C[C@H]3O[C@]132 [Bufogenin] | 39.2 µM

Structure (SMILES) | AC50
Clc1cc(Cl)c(-c2cc(Cl)c(Cl)cc2Cl)cc1Cl [2,2',4,4',5,5'-Hexachlorobiphenyl] | 35.4 µM
O=[N+]([O-])c1cccc2cccc([N+](=O)[O-])c12 [1,8-Dinitronaphthalene] | 49.5 µM
O=P(Oc1ccccc1)(Oc1ccccc1)Oc1ccccc1 [Triphenyl phosphate] | > 90 µM
CCC(N)Cc1c[nH]c2ccccc12 (stereo not shown) [Etryptamine acetate] | 43.6 µM
C[C@H](CN1CCOCC1)C(C(=O)N1CCCC1)(c1ccccc1)c1ccccc1 [Dextromoramide tartrate] | 56.7 µM
COP(=O)(OC)OC(=CCl)c1cc(Cl)c(Cl)cc1Cl [Tetrachlorovinphos] | 27.1 µM
CON(C)C(=O)Nc1ccc(Br)c(Cl)c1 [Chlorbromuron] | 60.7 µM
CCc1cc2c(s1)-n1c(C)nnc1CN=C2c1ccccc1Cl [Etizolam] | > 50 µM
CCOP(=S)(OCC)Oc1ccc2c(C)c(Cl)c(=O)oc2c1 [Coumaphos] | > 50 µM
CCN(CC)c1nc(C)cc(OP(=S)(OC)OC)n1 [Pirimiphos-methyl] | 57.1 µM
c1ccc2c(c1)sc1ccccc12 [Dibenzothiophene] | 33.4 µM
COP(=S)(OC)SCN1C(=O)c2ccccc2C1=O [Phosmet] | > 50 µM
C[C@]12CC[C@H]3[C@@H](CCC4=C(Cl)C(=O)CC[C@@]43C)[C@@H]1CC[C@@H]2O [Clostebol] | 29.2 µM
CC(C)CC(N(C)C)C1(c2ccc(Cl)cc2)CCC1 (stereo not shown) [Sibutramine hydrochloride] | 29.8 µM
COc1ccc2[nH]cc(CCN(C(C)C)C(C)C)c2c1 [5-Methoxy-N,N-diisopropyltryptamine hydrochloride] | 70.7 µM

Same assay, conditions: read-out: Average AC50 (uM) GH3-TRE-Antag; 24 h; antagonist

Structure (SMILES) | AC50
CN1C(=O)CN=C(c2ccccc2)c2cc(Cl)ccc21 [Diazepam] | 49.5 µM
O=C1CN=C(c2ccccc2)c2cc(Cl)ccc2N1 [Desmethyldiazepam] | 22.9 µM
CC[C@]1(O)CC[C@H]2[C@@H]3CCC4=CCCC[C@@H]4[C@H]3CC[C@@]21C [Ethylestrenol] | 7.8 µM
O=C1Nc2ccc(Cl)cc2C(c2ccccc2)=NC1O (stereo not shown) [Oxazepam] | > 50 µM
O=C1Nc2ccc(Cl)cc2C(c2ccccc2Cl)=NC1O (stereo not shown) [Lorazepam] | > 50 µM
C[C@]12CC[C@H]3[C@@H](CCC4=CC(=O)CC[C@@H]43)[C@@H]1CC[C@@H]2OC(=O)CCc1ccccc1 [Nandrolone phenpropionate] | 19.5 µM
